Assay outcomes (PubChem BioAssay)
RAD52 anneal inh – RAD52 DNA annealing inhibitors, primary screen, biochemical, FRET, single point, set 2; recombinant RAD52 DNA annealing, FRET fluorescence; inhibition, % at 18.7 µM; 0.46% of 360,000 active; AID 651710, 2012;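 active means every replicate showing at least 50% inhibition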
Target sequence (P43351 whole entry, looked up): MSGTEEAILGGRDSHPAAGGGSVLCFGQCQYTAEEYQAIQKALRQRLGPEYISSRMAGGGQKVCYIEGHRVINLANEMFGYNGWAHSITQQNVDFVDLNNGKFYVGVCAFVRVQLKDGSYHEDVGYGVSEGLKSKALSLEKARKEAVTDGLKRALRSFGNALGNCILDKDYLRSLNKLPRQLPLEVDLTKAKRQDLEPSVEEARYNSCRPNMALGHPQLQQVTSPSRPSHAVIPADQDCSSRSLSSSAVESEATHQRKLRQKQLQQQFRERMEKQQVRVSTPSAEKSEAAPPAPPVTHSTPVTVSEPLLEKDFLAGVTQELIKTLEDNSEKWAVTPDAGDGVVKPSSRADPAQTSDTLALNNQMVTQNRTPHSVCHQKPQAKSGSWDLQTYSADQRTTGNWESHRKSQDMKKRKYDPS
RAD54 inh – inhibitors of human RAD54 branch migration, primary screen, biochemical, fluorescence, single point. AID 602329, 2012. DNA repair and recombination protein RAD54-like (Homo sapiens), Q92698. RAD54 Holliday junction branch migration, FAM/BHQ fluorescence. 0.14% of 360,000 active. inhibition, % at 10.4 µM;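 active means mean normalized replicate activity at least 40 and at least half of replicates scoring 40 or more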;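 further: 0% = median of neutral control wells and 100% = median of positive control wells; inhibitors cause a drop in the FAM fluorescence signal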
PGC1a acetyl inh – inhibitors of PGC1a acetylation signal, primary screen, cell-based, U2OS, AlphaScreen, inhibitor mode; AlphaScreen anti-acetyl-lysine; with virally co-expressed GCN5 acetyltransferase; inhibition, % at 15.6 µM; 0.17% of 350,000 active; AID 651687, 2012;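 active means every replicate shows inhibition of at least 40%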;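 further: 0% = neutral control wells and 100% = positive control wells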
INS-1E GSIS act – GLuc luminescence reporter in INS-1E cells, primary screen for activators of glucose-dependent secretion of insulin; INS-1E GLuc reporter insulin secretion, 2-3 h; activation, % at 16.6 µM; 0.61% of 370,000 active; AID 743287, 2014;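 active means lowest replicate activation of at least 40%, so every replicate reaches that level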;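 further: 0% = median of neutral control wells and 100% = median of IBMX positive control wells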
ERAP1 inh – human ERAP1 aminopeptidase inhibitors, primary screen, biochemical, single point, plate reader; 0.15% of 340,000 active; inhibition, % at 10.7 µM; recombinant ERAP1, Leu-AMC fluorescence, 60 min;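 active means mean replicate inhibition of at least 30%, or all replicates individually reaching that 30% level; inactive means mean below 30% and not every replicate reaching it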;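 further: 0% = neutral control wells and 100% = L-leucinethiol positive control wells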
AF4-AF9 inh – inhibitors of AF4 peptide binding to AF9, primary screen, biochemical, AlphaScreen, biotin-AF4 peptide, FLAG-AF9, single point; AID 651704, 2012; Protein AF-9 (Homo sapiens), P42568; inhibition, % at 10 µM; 0.47% of 350,000 active;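 active means every replicate reaching a set inhibition limit, whatever the replicate mean, cut at about 25% in these data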;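 further: 0% = plate neutral control median and 100% = total signal loss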
* = called active by the depositor; ? = inconclusive; . = no result given; ! = not confirmed by another sample. This is a sample that favours compounds with a hit; in the whole collection about 1.4% have one here.

SMILES	RAD52 anneal inh	RAD54 inh	PGC1a acetyl inh	INS-1E GSIS act	ERAP1 inh	AF4-AF9 inh
COc1ccccc1C#Cc1ccc2c(c1)O[C@@H](CN(C)Cc1cccnc1)[C@H](C)CN([C@@H](C)CO)S2(=O)=O	0	9	44*	4	-2	0
Cc1ccccc1S(=O)(=O)N1C[C@H](O)COC[C@H]2O[C@@H](CC(=O)N3CCN(C)CC3)CC[C@@H]21	-4	-6	-4	15	1	0
CCCNC(=O)[C@@]1(c2ccc([N+](=O)[O-])cc2)CC(=O)N(CC23CC4CC(CC(C4)C2)C3)[C@@H]1c1ccc(CO)cc1I	3	0	5	.	0	0
CS(=O)(=O)N1CCN(c2ccccc2NC(=O)c2ccco2)CC1	17	-3	-4	42*	-3	-29
Cc1sc(N/N=C/c2ccco2)nc1-c1ccccc1	-4	.	5	6	1	25*
C/C(=N\NC(=O)c1ccc(Cl)c(Cl)c1)c1ccc(Br)s1	.	.	.	102*	.	.
COc1ccc(CNC(=S)Nc2ccc3nc(N4CCN(C)CC4)cc(C)c3c2)cc1	47	41	-5	-3	-1	26*
C[C@@H]1CN([C@H](C)CO)C(=O)c2c(c3ccccc3n2C)-c2ccccc2CO[C@H]1CN(C)Cc1ccc2c(c1)OCCN2C	-3	4	-5	14	-7	42*!
Cc1cccc(-c2ccc(C3[C@@H]4CN(Cc5ccccc5F)C[C@H]3N4)cc2)c1 (stereo partly drawn)	49	.	-10	23	3	9
O=C1O[C@@H](c2ccccc2)[C@@H](c2ccccc2)N2[C@@H](c3ccccc3OCCO)[C@]3(C(=O)Nc4ccc(C#CCCO)cc43)[C@@H](C(=O)N3CCN(c4ncccn4)CC3)[C@H]12	76*	-2	.	.	2	-1
Cc1ccsc1/C=N/n1c(-c2ccccc2)n[nH]c1=S	-12	.	.	-4	-4	-9
C[C@@H]1CN([C@@H](C)CO)C(=O)c2cc(C3=CCCCC3)cnc2O[C@H]1CN(C)S(C)(=O)=O	.	.	-6	2	.	.
C[C@H](CO)N1C[C@H](C)[C@H](CN(C)CC2CC2)OCCCC[C@H](C)Oc2ccc(NC(=O)Nc3ccc(C(F)(F)F)cc3)cc2C1=O	54*	.	4	-16	1	13
COc1ccc(CNC(=O)c2cc(C3CC3)nc3c2cnn3C(C)C)cc1	-14	6	1	-7	3	32*
C[C@H](CO)N1C[C@H](C)[C@H](CN(C)Cc2ccccc2F)Oc2cc(C3=CCCCC3)ccc2S1(=O)=O	-7	0	-16	-7	-1	7
CC1(C)C2([N+](=O)[O-])CN3CC1([N+](=O)[O-])CN(C2)C3c1ccccc1 (stereo not drawn)	.	.	.	56*	.	.
CN(c1ncnc(N)c1[N+](=O)[O-])C1CCS(=O)(=O)C1 (stereo not drawn)	-8	4	?	6	2	-5
CC(=O)N1[C@@H]2c3cccc(=O)n3C[C@H]1[C@H](CO)[C@H]2C(=O)NCC1CCCCC1	63*	14	1	13	-2	0
CCN(CC)CCOc1ccc2c(c1)C(=NO)c1cc(OCCN(CC)CC)ccc1-2	.	125*	40	8	.	.
C[C@H](CO)N1C[C@H](C)[C@H](CN(C)S(=O)(=O)c2cn(C)cn2)Oc2ccc(NS(=O)(=O)c3cn(C)cn3)cc2C1=O	.	.	-1	25	.	.
CNC(=O)C[C@H]1CC[C@@H]2[C@H](COc3ccc(NC(=O)Nc4cccc(C)c4)cc3C(=O)N2C)O1	0	8	-4	-3	1	3
O=C(C[C@@H]1CC[C@@H](NC(=O)CN2CCOCC2)[C@H](CO)O1)NCCc1ccccc1	8	7	11	4	2	-1
COc1ccccc1CN1CCCC(C(=O)N(C)Cc2ccccc2)C1 (stereo not drawn)	.	.	45*	.	.	.
N#Cc1c(Cl)nsc1NN	-42	.	-4	-8	9	51*
COc1ccc(C(=O)NCC(=O)OCC(=O)Nc2sccc2C#N)cc1OC	-44	.	.	51*	.	-2
SMILES	RAD52 anneal inh	RAD54 inh	PGC1a acetyl inh	INS-1E GSIS act	ERAP1 inh	AF4-AF9 inh
Cc1cc(N2CCOCC2)nc2ccc(NC(=S)NCCN(C)C)cc12	43	30	10	0	-5	2
Cc1cc(OC(=O)c2ccc(Cl)cc2Cl)c([N+](=O)[O-])c(=O)[nH]1	-11	-4	0	2	-3	37*
C[C@@H]1CCCCO[C@@H](CN(C)C(=O)Nc2ccc3c(c2)OCO3)[C@H](C)CN([C@H](C)CO)C(=O)c2cc(N(C)C)ccc2O1	.	.	7	-11	.	.
C[C@H]1CC=CC[C@@H](c2cccc(Cl)c2)NC(=O)[C@H](C)N(C)C(=O)c2ccccc2O1 (mixture of isomers)	.	.	.	-24	.	.
C/C(Cl)=C/CSc1nc2c(c(=O)[nH]c(=O)n2C)n1C(C)C	.	-6	-8	74*	.	.
CCCN1C[C@@H](C)[C@@H](OC)CN(C)C(=O)c2ccc(NC(=O)Nc3cccc(OC)c3)cc2OC[C@@H]1C	68*	-8	-3	-5	0	-3
COc1ccc(/C=C/C(=O)C2CC2)cc1COc1c(C)cccc1C	3	.	.	17	-3	8
COc1ccc(CCNC(=O)COC(=O)Cc2c[nH]c3ccccc23)cc1OC	-9	-5	3	52*	1	0
C[C@H](O)C#Cc1ccc2c(c1)O[C@@H](CN(C)CC1CCOCC1)[C@@H](C)CN([C@@H](C)CO)S2(=O)=O	.	-14	-1	13	.	.
Cc1cc2nc(/N=C(\N)NC(=O)C(C)C)nc(C)c2cc1C	10	-13	4	.	-4	0
O=C(O)c1cccc(S(=O)(=O)Nc2ccccc2Cc2ccccc2)c1	-5	2	.	-2	-4	44*
Cc1cccc(CS(=O)(=O)c2nnc([C@H](Cc3ccccc3)NC(=O)OC(C)(C)C)o2)c1	.	-3	60*	.	.	.
